From PubChem BioAssay (NCATS)
The source made the active and inactive calls. Unless noted, calls follow the shape of the dose curve; as a rule, active = well fitted curve in the direction sought with a large enough effect; inconclusive = small, poorly fitted or top-dose-only effect, or another doubt; inactive = no such curve, though single readings can be large; an effect the other way counts as inactive or inconclusive.

What was measured:
[1] = Cell Viability - LYMP1-002 - Assay at 40 hr (AID 994); settings: LYMP1-002 lymphoblastoid cell viability; also: potency is read from the fitted curve at half-maximal effect; nearly all actives have a fitted effect of over 60% in size
In short: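 Human lymphoblastoid cells, 2500/well in complete medium, were preincubated 5 hr at 37 C, then exposed to compounds for 40 hr at 37 C. Intracellular ATP was read by CellTiter-Glo luminescence after 30 min at room temperature; AC50 from Hill-equation fits.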

[2] = target: Estrogen receptor (Homo sapiens) (UniProt P03372); experiment: qHTS assay for small molecule antagonists of estrogen receptor alpha signaling (AID 588513; active = well fitted curve in the direction sought with a large enough effect in the signal ratio, with a control signal flat, not every such curve was filed as active; inconclusive = small, poorly fitted or top-dose-only effect, or effect the other way, or a change in a side signal; inactive = no such curve, though single readings can be large or run the other way; the % refers to the signal ratio; also: potency is read from the fitted curve at half-maximal effect)
Estrogen receptor (Homo sapiens), sequence (P03372 whole entry, looked up): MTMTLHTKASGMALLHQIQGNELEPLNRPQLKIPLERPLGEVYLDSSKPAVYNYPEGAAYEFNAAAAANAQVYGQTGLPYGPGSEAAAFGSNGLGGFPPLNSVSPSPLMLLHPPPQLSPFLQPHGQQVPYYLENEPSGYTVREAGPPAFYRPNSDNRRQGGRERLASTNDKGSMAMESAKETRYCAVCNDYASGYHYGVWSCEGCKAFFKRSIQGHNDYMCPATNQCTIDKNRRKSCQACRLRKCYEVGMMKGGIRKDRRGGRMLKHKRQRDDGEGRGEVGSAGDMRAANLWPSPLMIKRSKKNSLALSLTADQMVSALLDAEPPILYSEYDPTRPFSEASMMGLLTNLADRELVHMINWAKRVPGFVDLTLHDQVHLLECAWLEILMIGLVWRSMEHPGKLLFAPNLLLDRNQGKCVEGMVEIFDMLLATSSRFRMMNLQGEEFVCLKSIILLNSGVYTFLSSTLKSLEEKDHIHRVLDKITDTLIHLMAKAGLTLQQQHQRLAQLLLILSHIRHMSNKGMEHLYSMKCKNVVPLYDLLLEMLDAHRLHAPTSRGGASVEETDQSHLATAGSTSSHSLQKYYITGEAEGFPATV
In short: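 ER-alpha-UAS-bla GripTite HEK 293 cells in medium with 2% charcoal/dextran-treated FBS were preincubated 4 h at 37 C, dosed with compound (1:2 titration), stimulated with 0.5nM 17-beta-estradiol for 18 h, then read by CCF4 beta-lactamase fluorescence.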

[3] = target: Vitamin D3 receptor (Homo sapiens) (UniProt P11473); experiment: qHTS assay for small molecule antagonists of vitamin D receptor signaling (AID 588541; calls by dose curve; also: potency is read from the fitted curve at half-maximal effect)
Vitamin D3 receptor (Homo sapiens), sequence (P11473 whole entry, looked up): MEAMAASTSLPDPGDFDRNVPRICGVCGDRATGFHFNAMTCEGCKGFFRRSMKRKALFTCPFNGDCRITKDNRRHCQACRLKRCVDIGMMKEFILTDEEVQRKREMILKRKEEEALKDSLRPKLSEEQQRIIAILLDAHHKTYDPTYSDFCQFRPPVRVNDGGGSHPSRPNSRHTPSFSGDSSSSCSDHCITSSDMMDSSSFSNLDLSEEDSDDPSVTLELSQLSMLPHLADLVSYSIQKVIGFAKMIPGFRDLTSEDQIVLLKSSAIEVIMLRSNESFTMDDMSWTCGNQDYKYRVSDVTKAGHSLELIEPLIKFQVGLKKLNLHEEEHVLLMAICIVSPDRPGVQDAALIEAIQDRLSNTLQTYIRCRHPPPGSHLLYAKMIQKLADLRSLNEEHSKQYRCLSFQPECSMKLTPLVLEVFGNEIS
In short: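 VDR-UAS-bla HEK293T cells (2000/well, 2% charcoal-stripped FBS) were treated with titrated compounds plus 1-alpha,25-dihydroxyvitamin D3 (50 nM or 3 nM final) for 16 h at 37 C. CCF4 beta-lactamase fluorescence was read; Hill fits gave IC50.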

[4] = target: Voltage-gated inwardly rectifying potassium channel KCNH2 (Homo sapiens) (UniProt Q12809); experiment: qHTS Assay for Small Molecule Inhibitors of the Human hERG Channel Activity (AID 588834);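 also: top concentration of the series differs between compounds; % is scaled to controls: 0 for no effect and ±100 for the full control effect; lower thallium flux fluorescence means stronger hERG block; nearly all actives have a fitted effect of over 50% in size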
Voltage-gated inwardly rectifying potassium channel KCNH2 (Homo sapiens), sequence (Q12809 whole entry, looked up): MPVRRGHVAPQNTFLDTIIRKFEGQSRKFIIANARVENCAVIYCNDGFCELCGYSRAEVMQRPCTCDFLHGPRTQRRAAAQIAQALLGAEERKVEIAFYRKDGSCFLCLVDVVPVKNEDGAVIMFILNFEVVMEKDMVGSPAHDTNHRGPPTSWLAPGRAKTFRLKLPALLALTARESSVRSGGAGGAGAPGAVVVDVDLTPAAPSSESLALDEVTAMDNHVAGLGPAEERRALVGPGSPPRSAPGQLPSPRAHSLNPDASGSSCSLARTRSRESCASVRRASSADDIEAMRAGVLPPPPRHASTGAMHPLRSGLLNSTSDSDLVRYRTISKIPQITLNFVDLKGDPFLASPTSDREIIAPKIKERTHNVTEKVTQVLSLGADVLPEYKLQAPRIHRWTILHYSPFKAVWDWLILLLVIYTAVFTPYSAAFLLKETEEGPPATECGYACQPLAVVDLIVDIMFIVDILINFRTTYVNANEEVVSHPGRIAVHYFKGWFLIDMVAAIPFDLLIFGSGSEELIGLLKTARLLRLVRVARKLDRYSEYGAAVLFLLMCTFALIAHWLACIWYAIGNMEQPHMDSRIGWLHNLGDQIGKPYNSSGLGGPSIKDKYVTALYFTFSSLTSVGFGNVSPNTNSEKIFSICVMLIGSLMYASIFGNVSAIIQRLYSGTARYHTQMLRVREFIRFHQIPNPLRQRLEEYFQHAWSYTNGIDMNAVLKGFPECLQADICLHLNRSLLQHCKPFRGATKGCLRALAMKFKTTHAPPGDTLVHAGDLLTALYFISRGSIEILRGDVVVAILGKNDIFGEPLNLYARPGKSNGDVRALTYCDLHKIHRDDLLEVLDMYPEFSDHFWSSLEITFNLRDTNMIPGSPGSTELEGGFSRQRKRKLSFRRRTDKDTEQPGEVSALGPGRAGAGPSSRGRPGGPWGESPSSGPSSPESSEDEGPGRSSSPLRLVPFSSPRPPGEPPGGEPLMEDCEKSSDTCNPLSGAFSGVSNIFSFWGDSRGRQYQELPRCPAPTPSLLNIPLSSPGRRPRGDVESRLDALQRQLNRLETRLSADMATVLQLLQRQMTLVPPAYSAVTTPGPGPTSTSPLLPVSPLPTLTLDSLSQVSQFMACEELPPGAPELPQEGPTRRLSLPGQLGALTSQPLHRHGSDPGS
In short: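 U2OS cells transduced with hERG via BacMam (MOI ~100), plated 2000/well, loaded with FluxOR thallium dye, compound ~10 min, then stimulation buffer; fluorescence decrease read kinetically; AC50 from Hill fits.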

[5] = qHTS assay for small molecule disruptors of the mitochondrial membrane potential - 1 hr assay (AID 651754; calls by dose curve; also: potency is read from the fitted curve at half-maximal effect; nearly all actives have a fitted effect of over 35% in size)
In short: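 HepG2 cells, attached overnight at 37C, were exposed to compound or DMSO vehicle for 1 hr at 37C, 5% CO2, then stained with Mito-MPS dye for 30 min. Red aggregate versus green monomer fluorescence reports membrane potential.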

[6] = qHTS assay for small molecule disruptors of the mitochondrial membrane potential - 5 hr assay (AID 651755; calls by dose curve; also: potency is read from the fitted curve at half-maximal effect; nearly all actives have a fitted effect of over 40% in size); settings: JC-1-type ratio dye
In short: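 HepG2 cells, attached overnight at 37C, were exposed to compound or DMSO for 5 hr at 37C, 5% CO2. Mito-MPS dye was then added for 30 min, and fluorescence read at 490/535 nm (monomers) and 540/590 nm (aggregates).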

[7] = qHTS assay for environmental chemicals that activate the Aryl hydrocarbon Receptor (AhR) signaling pathway (AID 651777); settings: 1A2-DRE human hepatoma cells, luciferase, 24 h; active compounds read high; also: % of control where 0% means no effect; nearly all actives have a fitted effect of over 15% in size
In short: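 Quantitative HTS in stably transfected human liver-derived cells whose luciferase gene sits downstream of the CYP1A2 promoter and dioxin response element. After 24 hr exposure at 37 C, One-Glo luminescence was measured.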

[8] = target: Peroxisome proliferator-activated receptor alpha (Homo sapiens) (UniProt Q07869); experiment: qHTS assay for small molecule agonists of the peroxisome proliferator-activated receptor alpha (PPARalpha) signaling pathway (AID 651778); settings: PathHunter PPARalpha complementation, chemiluminescence, 6 h; active compounds read high; also: % of control where 0% means no effect
Peroxisome proliferator-activated receptor alpha (Homo sapiens), sequence (Q07869 whole entry, looked up): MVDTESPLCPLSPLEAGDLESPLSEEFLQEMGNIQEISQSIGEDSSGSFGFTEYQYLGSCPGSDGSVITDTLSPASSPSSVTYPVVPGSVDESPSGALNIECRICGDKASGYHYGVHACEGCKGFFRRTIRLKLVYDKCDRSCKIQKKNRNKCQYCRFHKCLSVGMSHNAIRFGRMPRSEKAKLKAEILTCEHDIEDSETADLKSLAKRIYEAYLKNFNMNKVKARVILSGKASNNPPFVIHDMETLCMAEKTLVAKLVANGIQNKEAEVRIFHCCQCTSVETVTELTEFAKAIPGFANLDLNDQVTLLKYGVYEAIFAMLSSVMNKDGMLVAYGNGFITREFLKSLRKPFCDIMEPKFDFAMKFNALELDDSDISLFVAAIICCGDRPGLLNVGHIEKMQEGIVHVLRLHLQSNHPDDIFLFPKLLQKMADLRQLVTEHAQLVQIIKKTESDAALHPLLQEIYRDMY
In short: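 Cells plated at 2,000/well and held overnight at 37 C, 5% CO2, then compound added by pin tool for 6 hr; after PathHunter detection reagent and 60 min at room temperature, chemiluminescence from enzyme complementation was read.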

[9] = target: Nuclear receptor ROR-gamma (Homo sapiens) (UniProt P51449); experiment: qHTS assay for small molecule antagonists of the retinoid-related orphan receptor gamma (ROR-gamma) signaling pathway (AID 651802); settings: ROR-gamma antagonist cell reporter assay; also: potency is read from the fitted curve at half-maximal effect; nearly all actives have a fitted effect of over 60% in size
Nuclear receptor ROR-gamma (Homo sapiens), sequence (P51449 whole entry, looked up): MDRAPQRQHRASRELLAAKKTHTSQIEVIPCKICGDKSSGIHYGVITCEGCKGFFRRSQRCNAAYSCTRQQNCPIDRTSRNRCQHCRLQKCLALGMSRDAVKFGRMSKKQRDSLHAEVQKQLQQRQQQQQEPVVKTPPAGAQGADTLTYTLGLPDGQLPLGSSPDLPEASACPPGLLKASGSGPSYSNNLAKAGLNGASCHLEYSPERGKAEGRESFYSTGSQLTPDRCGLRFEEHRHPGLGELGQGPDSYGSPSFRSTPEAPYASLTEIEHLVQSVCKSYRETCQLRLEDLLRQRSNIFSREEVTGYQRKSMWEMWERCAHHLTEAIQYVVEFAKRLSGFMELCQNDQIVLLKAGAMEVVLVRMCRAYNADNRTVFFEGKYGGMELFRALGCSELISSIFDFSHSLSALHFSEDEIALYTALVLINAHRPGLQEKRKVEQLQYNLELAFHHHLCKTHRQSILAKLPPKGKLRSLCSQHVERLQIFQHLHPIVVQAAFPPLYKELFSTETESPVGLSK
In short: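 CHO cells carrying TET-inducible ROR-gamma and an ROR response element–luciferase reporter were exposed to compound, then induced with doxycycline. After 16hr at 37C, luminescence was read; lower signal indicates antagonism.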

[10] = qHTS assay for small molecule antagonists of the retinoid-related orphan receptor gamma (ROR-gamma) signaling pathway - cell viability counter screen (AID 720652; active = well fitted curve in the direction sought with a large enough effect in the repeat runs; inconclusive = weak or mixed curves; inactive = no such curve, though single readings can be large; an effect the other way counts as inactive or inconclusive;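 also: potency is read from the fitted curve at half-maximal effect; compound exposure lasted 16 hr before ATP read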); settings: RORgamma reporter cell line viability counter screen
In short: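 Counter screen in CHO cells carrying TET-inducible ROR-gamma and an ROR response element-luciferase reporter; cells plated 5 hr, compound pinned, doxycycline added, then 16 hr at 37 C. Viability read as intracellular ATP by CellTiter-Glo luminescence.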

[11] = qHTS assay for small molecule agonists of the antioxidant response element (ARE) signaling pathway measured by Nrf2-dependant transcriptional activity - cell viability counter screen (AID 720653; active = well fitted curve in the direction sought with a large enough effect in the repeat runs; inconclusive = weak or mixed curves; inactive = no such curve, though single readings can be large; an effect the other way counts as inactive or inconclusive; also: potency is read from the fitted curve at half-maximal effect); settings: ARE-bla HepG2 viability, CellTiter-Glo ATP luminescence, 16 h; max response: active compounds read low
In short: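 ARE-bla HepG2 cells (2,000/well) rested 5 hrs at 37C/5% CO2, then exposed to compounds in DMSO for 16 hrs. Viability was read in the same wells as intracellular ATP by luminescence, 30 min at room temperature after reagent addition.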

[12] = qHTS assay for cell viability of HEK293 cells (AID 743288); settings: ATP luminescence (CellTiter-Glo), 18 h; max response: active compounds read low; also: potency is read from the fitted curve at half-maximal effect; nearly all actives have a fitted effect of over 50% in size
In short: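 Parental HEK293 cells were seeded at 2,000 cells/well, rested at least 5 h at 37 C, then exposed to compounds in DMSO for 18 h at 37 C. Viability was read as ATP-dependent luciferase luminescence after 30 min at room temperature.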

[13] = qHTS assay for cell viability of the p53RE-bla HCT-116 cell line (AID 743292); also: potency is read from the fitted curve at half-maximal effect; nearly all actives have a fitted effect of over 55% in size
In short: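 Viability of compound-treated p53RE-bla HCT-116 cells is taken from ATP-dependent luciferase luminescence. Treatment lasts 16 h at 37 C after a 5 h settling period; detection follows 30 min at room temperature.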

Furin (Homo sapiens) = Furin (Homo sapiens) (UniProt P09958); experiment: Furin counterscreen qHTS for Zika virus inhibitors (AID 1347149);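 also: purified recombinant full-length human furin enzyme at 5 nM; fluorescence gain from furin cutting a BOC-RVRR-AMC peptide substrate over 15 min; top concentration of the series differs between compounds; plate controls were no-inhibitor control for no effect and no-enzyme control for full effect; nearly all actives have a fitted effect of over 70% in size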
Furin (Homo sapiens), sequence (P09958 whole entry, looked up): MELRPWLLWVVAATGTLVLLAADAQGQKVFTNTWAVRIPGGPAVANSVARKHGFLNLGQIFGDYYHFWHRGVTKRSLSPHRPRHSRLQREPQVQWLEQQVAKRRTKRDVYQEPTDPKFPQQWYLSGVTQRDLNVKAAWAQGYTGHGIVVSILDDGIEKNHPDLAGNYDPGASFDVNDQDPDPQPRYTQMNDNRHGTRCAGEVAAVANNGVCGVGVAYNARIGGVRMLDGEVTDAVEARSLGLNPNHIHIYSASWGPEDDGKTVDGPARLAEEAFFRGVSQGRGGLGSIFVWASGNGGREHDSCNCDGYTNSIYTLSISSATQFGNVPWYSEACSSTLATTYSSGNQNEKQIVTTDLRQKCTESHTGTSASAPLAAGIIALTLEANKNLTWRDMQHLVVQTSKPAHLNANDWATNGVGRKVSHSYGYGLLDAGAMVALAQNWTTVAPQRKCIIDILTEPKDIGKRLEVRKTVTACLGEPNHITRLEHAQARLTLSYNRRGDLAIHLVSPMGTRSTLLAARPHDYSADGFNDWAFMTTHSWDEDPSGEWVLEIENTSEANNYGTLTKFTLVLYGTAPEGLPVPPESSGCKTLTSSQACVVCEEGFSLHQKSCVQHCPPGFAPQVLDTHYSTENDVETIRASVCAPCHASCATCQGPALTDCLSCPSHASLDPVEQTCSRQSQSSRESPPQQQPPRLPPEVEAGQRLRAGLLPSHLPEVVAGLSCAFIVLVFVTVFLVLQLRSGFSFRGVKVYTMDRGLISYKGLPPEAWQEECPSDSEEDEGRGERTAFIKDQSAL
In short: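 Fluorogenic cleavage of BOC-RVRR-AMC (2 microM final, Km ~15 µM) was monitored (ex 340, em 450 nm) at 37C after 15 min RT preincubation of 5 nM furin with compounds in HEPES pH 7.0 buffer with CaCl2 and Triton X-100. Percent inhibition was fitted to a 4-parameter Hill curve.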

[14] = tested on: Zika virus NS2B-NS3 protease (linked); experiment: 384 well plate NINDS AMC confirmatory qHTS for Zika virus inhibitors (AID 1347163); also: potency is read from the fitted curve at half-maximal effect; nearly all actives have a fitted effect of over 50% in size
In short: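 Linked protease 5/30/60 nM final; cpds up to 1 mM final, ~15 min preinc. Substrate Ac-VKTGKR-AMC 30 microM final. RT, dark, 25 min; FI ex 355/em 460; normalized to no-enzyme/no-inhibitor ctrls.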

[15] = tested on: Zika virus NS2B-NS3 protease (linked construct); experiment: 384 well plate NINDS Rhodamine confirmatory qHTS for Zika virus inhibitors (AID 1347164);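 also: fluorescence from protease cleavage of Ac-LKRR-rhodamine 110 substrate; potency is read from the fitted curve at half-maximal effect; nearly all actives have a fitted effect of over 65% in size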
In short: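 Linked protease at a final 5 nM, 30 nM or 60 nM was preincubated ~15 min with compounds, then given 10 microM Ac-LKRR-Rhodamine 110. Fluorescence (ex 485/em 538 nm) after 25 min in the dark at room temperature.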

[16] = Vero cells viability qHTS for Zika virus inhibitors (AID 1347167); also: % is scaled to controls: 0 for no effect and ±100 for the full control effect
In short: (§1)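 Counter-screen for cytotoxicity of hits from NS2B-NS3 protease qHTS. Overnight-attached cells (2.5 x 10^5 cells/mL, DMEM/4% FBS) were dosed in titration, incubated 24 to 48 hours, then assayed by CellTiter Glo.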

[17] = HepG2 cells viability qHTS for Zika virus inhibitors (AID 1347168); also: potency is read from the fitted curve at half-maximal effect
In short: as §1

[18] = Tertiary RLuc qRT-PCR qHTS assay for Zika virus inhibitors (AID 1347169); also: potency is read from the fitted curve at half-maximal effect; nearly all actives have a fitted effect of over 55% in size
In short: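 Vero cells (1,000 per well) plated overnight at 37 degrees C, treated with compound in DMSO, then infected with recombinant ZIKV-RLuc (Cambodian) at MOI 1-2 for 48-72 hrs. Live-cell Renilla luciferase substrate added; luminescence read after 1-1.5 hrs.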

[19] = qHTS assay for small molecule activators of the human pregnane X receptor (PXR) signaling pathway (AID 720659; call rule not given here; also: 0% is about no effect)

O=C1c2c(O)ccc([N+](=O)[O-])c2C(=O)c2c([N+](=O)[O-])ccc(O)c21
active: Potency [1] 39.8 µM | Potency [2] 14.1 µM [inconclusive] | Potency [3] 22.4 µM | Potency [5] 5.31 µM | Potency [6] 3.76 µM | Potency [9] 16.8 µM | Potency [10] 33.5 µM | Potency [11] 20 µM | Potency [12] 39.8 µM | Potency [13] 39.8 µM | Potency [14] 100 µM | Potency [15] 70.8 µM | Potency [17] 42.6 µM | Potency [18] 13.5 µM
inactive: Potency [4] | activation [7] 5.47% | max response [8] -6.07% | Potency (Furin (Homo sapiens)) | Potency [16] | outcome [19]
